The results in this text go back to PubChem BioAssay AID602342 (Broad Institute, 2012).

In all, about 340,000 compounds went through this assay and about 1,000 (0.29%) were called active. The sample as a whole holds a higher share of actives than the screen did. A number with no mark means an inactive call.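 Rule for the calls: active = mean replicate activation score at least 90 and every replicate individually at or above 90; inconclusive = only one of the two criteria met; inactive = neither criterion met.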

This experiment in a line: compounds raising miR-122 luciferase sensor output – cell-based, single point, plate reader, miR-122 inhibitor project, primary screen (AID 602342).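 Note: higher luciferase means less miR-122 activity so hits act as miR-122 inhibitors.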 Conditions: Huh7 miR-122 Renilla luciferase sensor, 48 h, stronger effect = higher value, neutral wells = 0, positive control = 100; at 16.7 µM unless noted.
Turning to `C[C@H](CO)N1C[C@H](C)[C@H](CN(C)C)Oc2ccc(NC(=O)c3ccncc3)cc2CC1=O`, the activation (reporter increase) was 5.36%.

For `C[C@@H]1CN([C@H](C)CO)C(=O)c2cc(NC(=O)NC3CCCCC3)ccc2O[C@@H](C)CCCCO[C@H]1CN(C)S(C)(=O)=O`, the activation (reporter increase) is -11.1%.

With `Cc1noc(C)c1NC(=O)Nc1ccc2c(c1)C(=O)N([C@H](C)CO)C[C@@H](C)[C@H](CN(C)C(=O)Nc1cccc3ccccc13)OCCCC[C@@H](C)O2`, the activation (reporter increase) is 0.113%.

For the compound `C[C@H](CO)N1C[C@H](C)[C@@H](CN(C)Cc2ccc3c(c2)OCO3)Oc2c(NC(=O)C3CCOCC3)cccc2C1=O`, the activation (reporter increase) is 319% (active).

On to `COCC(=O)Nc1ccc2c(c1)[C@@H]1C[C@H](CC(=O)NCc3cc(F)ccc3F)O[C@@H](CO)[C@@H]1O2`, for which the activation (reporter increase) was 12.6%.

Turning to `CCOC(=O)c1c(S(=O)(=O)NCC(=O)Nc2ccc(C)cc2)c(C)n(C)c1C`, the activation (reporter increase) was 3.19% [at 12.5 µM].

On to `COc1ccc(OC)c(-n2cc3c(=O)n(C)c(=O)n(C)c3c2)c1`, for which the activation (reporter increase) was 102% [at 12.5 µM] (active).

With `CC(C)NC(=O)Nc1ccc2c(c1)C(=O)N([C@H](C)CO)C[C@H](C)[C@@H](CN(C)S(=O)(=O)c1ccc(F)cc1)OCCCC[C@H](C)O2`, the activation (reporter increase) was -3.83%.

Consider `COc1ccc(S(=O)(=O)N(C)C[C@H]2OCCCC[C@@H](C)Oc3ccc(NC(=O)CCC(F)(F)F)cc3C(=O)N([C@@H](C)CO)C[C@H]2C)cc1`, for which the activation (reporter increase) is 16.9%.

Turning to `O=C(C1CCC1)N1C[C@H]2[C@@H](c3ccccc31)[C@@H](CO)N2C(=O)c1ccccc1F`, the activation (reporter increase) is -20%.

As for `COc1cccc(-c2cnc3c(NC(C)=O)cc(-c4cc(F)ccc4OC)cn23)c1`, the activation (reporter increase) is 36.5% [at 12.5 µM].

Consider `Cc1sc2ncnc(SCC(=O)NC3CCS(=O)(=O)C3)c2c1C` (centres undefined), for which the activation (reporter increase) is -0.478% [at 12.5 µM].

As to `Cc1noc(C)c1S(=O)(=O)Nc1ccc(C(=O)O)cc1`, the activation (reporter increase) is 0.153% [at 12.5 µM].

For the compound `COc1ccc(N2CC(NS(=O)(=O)c3ccc4ccccc4c3)CC2=O)cc1` (centres undefined), the activation (reporter increase) is -5.35% [at 12.5 µM].

`COc1ccc(NS(=O)(=O)c2ccc(F)cc2F)cn1`: the activation (reporter increase) was -2.63% [at 12.5 µM].

Consider `O=C(NNC(=O)C1CCC1)c1ccccc1`, for which the activation (reporter increase) is 1.59% [at 12.5 µM].

With `Cc1noc(C)c1NC(=O)N(C)C[C@H]1OCc2cn(nn2)CCCC(=O)N([C@@H](C)CO)C[C@H]1C`, the activation (reporter increase) is 0.754%.

In the case of `CO[C@H]1CN(C)C(=O)c2ccc(NS(=O)(=O)c3ccccc3C)cc2OC[C@H](C)NC[C@H]1C`, the activation (reporter increase) is 6.89%.

As for `COc1ccc(NS(=O)(=O)c2ccc(NC(=S)NC(=O)CC(C)C)cc2)cc1`, the activation (reporter increase) is 161% [at 12.5 µM] (active).

`CC(=O)Nc1ccc2nc(NC(=O)CS(=O)(=O)c3ccc(F)cc3)sc2c1`: the activation (reporter increase) is 5.07% [at 12.5 µM].

As to `CCC(=O)N(C)C[C@H]1Oc2cc(-c3ccc(C)cc3)ccc2S(=O)(=O)N([C@@H](C)CO)C[C@H]1C`, the activation (reporter increase) is -15.3%.

As to `CN1C(=O)c2cc(NC(=O)c3cscn3)ccc2OC[C@@H]2O[C@H](CC(=O)N3CCCCC3)CC[C@H]21`, the activation (reporter increase) is 4.63%.

Turning to `COc1ccc(C(=O)Nc2ccccc2C(=O)N/N=C/c2ccccc2OC)cc1`, the activation (reporter increase) is 115% [at 12.5 µM] (active).

On to `Cn1cnc([N+](=O)[O-])c1Sc1ccccc1`, for which the activation (reporter increase) was 217% [at 12.5 µM] (active).

Consider `Cc1c(C)c(C)c(S(=O)(=O)NCCc2ccccn2)c(C)c1C`, for which the activation (reporter increase) is 107% [at 12.5 µM] (active).

For the compound `C[C@@H]1CN([C@H](C)CO)C(=O)c2cc(C#CCN(C)C)cnc2O[C@H]1CN(C)C(=O)NC1CCCC1`, the activation (reporter increase) is 26%.

For the compound `O=S(=O)(NC1CC1)c1ccc(Cl)cc1`, the activation (reporter increase) is -7.11% [at 12.5 µM].

On to `Cc1ccc(NS(=O)(=O)c2ccc(C(C)(C)C)cc2)cn1`, for which the activation (reporter increase) was 23.7% [at 12.5 µM].

Consider `CC1=C(C)CC(C(=O)NNC(=O)c2ccccc2O)C(C(=O)O)C1` (centres undefined), for which the activation (reporter increase) was 151% [at 12.5 µM] (active).

For the compound `CCC(=O)N1[C@H](CO)[C@@H]2c3ccccc3N(S(=O)(=O)c3ccccc3C)C[C@@H]21`, the activation (reporter increase) was 0%.

`COc1cccc(-n2cc3c(c2-c2ccccc2)c(=O)n(C)c(=O)n3C)c1`: the activation (reporter increase) was 13% [at 12.5 µM].

For `CS(=O)(=O)N(CC(=O)Nc1ccc(Cl)c(Cl)c1)C1CCCCC1`, the activation (reporter increase) is 174% [at 12.5 µM] (active).

`O=C(N[C@@H]1CC[C@H](CCn2cc(C3CC3)nn2)O[C@H]1CO)c1cccnc1`: the activation (reporter increase) is -7.57%.

Consider `N#CCCN(C(=O)Nc1ccc(Cl)c(Cl)c1)C1CCCCC1`, for which the activation (reporter increase) was -4.25% [at 12.5 µM].

Consider `Cc1noc(C)c1S(=O)(=O)NCCc1ccc(S(N)(=O)=O)cc1`, for which the activation (reporter increase) is -7.32% [at 12.5 µM].

On to `CC1=C(C)CC(C(=O)NNC(=O)c2csc3c2CCC(C(C)(C)C)C3)C(C(=O)O)C1` (centres undefined), for which the activation (reporter increase) is -0.996% [at 12.5 µM].

`CCOc1ccc(C)cc1S(=O)(=O)NC1CCCCCC1`: the activation (reporter increase) was 67.9% [at 12.5 µM].

As to `COc1ccc(C)cc1S(=O)(=O)Nc1cc2c3c(c1)CCC(=O)N3CCC2`, the activation (reporter increase) was 150% [at 12.5 µM] (active).

`CC(C)c1ccc(S(=O)(=O)NC2CCCC2)cc1`: the activation (reporter increase) is 51.5% [at 12.5 µM].

Regarding `C[C@@H]1CN([C@@H](C)CO)C(=O)c2cc(C#CC(C)(C)O)cnc2O[C@H]1CN(C)Cc1cccc(F)c1`, the activation (reporter increase) was 0.476%.

In the case of `COCCNC(=O)C[C@@H]1CC[C@H]2[C@H](COc3ccc(NS(=O)(=O)c4ccc(Cl)cc4)cc3C(=O)N2C)O1`, the activation (reporter increase) is 12.5%.

As to `C[C@@H]1CCCCO[C@H](CN(C)C(=O)NC2CCCCC2)[C@@H](C)CN([C@H](C)CO)C(=O)c2cc(NC(=O)CCC(F)(F)F)ccc2O1`, the activation (reporter increase) was 4.05%.

For `CN1C[C@H]2[C@@H](c3ccccc31)[C@@H](CO)N2Cc1ccccc1`, the activation (reporter increase) is 2.82%.

Turning to `CCC(=O)N1[C@@H]2c3ccc(-c4cccnc4)c(=O)n3C[C@H]1[C@H](CO)[C@H]2C(=O)N1CCc2ccccc2C1`, the activation (reporter increase) is 2.45%.
